Glioma ERSR ind – inducers of ER stress response in human glioma cells; Potency, µM, inactives show top-dose activation, hits mostly activators; U87-MG GRP78 promoter luciferase reporter, 16 h; 420,000 compounds, 0.02% hits; further: potency means the concentration at half of the fitted maximal effect; series mostly up to about 76 µM; % of control where 0% means no effect; nearly all actives have a fitted effect of over 35% in size
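Stably transfected U87-MG human glioma cells carrying a GRP78-based luminescent sensor were seeded at 1000 cells/well, pin-dosed with compounds and incubated 16 h. Luciferase reagent was then added, and end-point luminescence was read after 10 min at room temperature.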
Apoferritin bind – candidate novel general anesthetic via apoferritin binding | apoferritin/1-aminoanthracene competitive binding, fluorescence | Potency, µM (titrated, usually from 77.5 µM), inactives show at the top dose activity change, negative = displacement, most hits filed as inhibitors | 350,000 compounds, 0.074% hits | AID 485281; further: potency means the concentration at half of the fitted maximal effect; on the % scale 0 is the no-effect control and ±100 the full control effect; nearly all actives have a fitted effect of over 20% in size
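10 uM apoferritin + 50% sat. 1-AMA, PBS; cpd 10 min RT; Ex380/Em535 endpoint; normalized to free probe vs complex; 4-param Hill fit; propofol titration as pos. ctrl.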
ClpP mod – qHTS Assay for Activators of ClpP; purified B. subtilis ClpP, FRET peptide cleavage, 20 min; Potency, µM (top dose mostly 57.5 µM), without a hit: at the top dose activity change, negative = active; 340,000 compounds, 1.9% hits; AID 651965, 2013; active means well fitted falling curve with a large enough effect; inconclusive means small, poorly fitted or top-dose-only effect; inactive means no such curve, though single readings can be large or run the other way; further: potency means the concentration at half of the fitted maximal effect; the source files actives as falling curves though it sought activators and does not explain the sign; nearly all actives have a fitted effect of over 65% in size
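FRET quenching reversal measured ClpP activation: 10 microg/mL B. subtilis ClpP at pH 8 with the FRET-FV decapeptide, read at 430 nm after 320 nm excitation. The 20-min minus 0-min signal was scaled between DMSO/no-enzyme wells and ADEP (5.8 microM final).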
N370S GC – N370S glucocerebrosidase modulation, Gaucher chaperone candidate. N370S GC spleen homogenate, 4MU-glucoside fluorescence. P04062. Potency, µM (top dose mostly 59.4 µM), inactives show at the top dose activity change, negative = inhibition, actives largely listed as inhibitors. 330,000 compounds, 0.092% hits. AID 2101;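 further: potency means the concentration at half of the fitted maximal effect; 0% = full enzyme activity and -100% = no enzyme basal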
Integrin act MD – activators of alpha7 integrin expression for muscular dystrophy. alpha7betagal myoblasts, beta-gal FDG fluorescence, 48 h. Potency, µM (titrated, usually from 38.3 µM), for the others: top-dose activation, usual class: activators. 350,000 compounds, 0.064% hits. AID 624291;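 further: potency means the concentration at half of the fitted maximal effect; 100% = response of the positive control SU9516; nearly all actives have a fitted effect of over 60% in size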
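Alpha7betagal+/- myoblasts (passage 13) were plated 16-24 hr, then exposed to compounds (1:260 dilution of DMSO stock) for 48 hours at 37C. After MPER lysis, β-galactosidase reporter activity was read as FDG fluorescence (ex 480/em 540) after 30 minutes.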
CBFb-RUNX1 inh – blocks binding between human CBF-beta and RUNX1. Potency, µM (doses to about 59.8 µM), for inactives: top-dose activity, negative = inhibition, actives largely listed as inhibitors. AID 1477. Q01196+Q13951. AlphaScreen CBFb-His/RUNX1-biotin binding, biochemical. 230,000 tested, under 10 active; further: % of control where 0% means no effect
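His-tagged CBF-beta and biotinylated RUNX1 (30 nM each) were premixed 20 min at room temperature, exposed to compound for 15 min, then given nickel-chelate and streptavidin AlphaScreen beads (50 ng each). After 90 min, AlphaScreen signal was read.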
ClpP validation – inhibits B. subtilis ClpP protease, hit validation | shares compounds with ClpP mod | purified B. subtilis ClpP, FRET-FV substrate cleavage, 20 min | Potency, µM (top dose mostly 57.5 µM), for the others: top-dose activity change, negative = inhibition, actives largely listed as inhibitors | 470 compounds, 40% hits; further: potency means the concentration at half of the fitted maximal effect; on the % scale 0 is the no-effect control and ±100 the full control effect; nearly all actives have a fitted effect of over 70% in size
The depositor's hits bear a star; ? = inconclusive; · = not tested or not shown; ! = a repeat was not active; [ ] = remark or other dose. The sample as a whole holds a higher share of hits than the screen did. Unless noted, the call rests on the fitted dose curve; in most records, active means well fitted curve in the direction sought with a large enough effect; inconclusive means small, poorly fitted or top-dose-only effect, or another doubt; inactive means no such curve, though single readings can be large; an effect the other way counts as inactive or inconclusive.

SMILES	Glioma ERSR ind	Apoferritin bind	ClpP mod	N370S GC	Integrin act MD	CBFb-RUNX1 inh	ClpP validation
COc1ccc(CCNc2cc(C)nc3c(-c4ccc(Cl)cc4)cnn23)cc1OC	3%	232%	8.9µM*	13%	-16%	?	24µM*
COc1ccc(-c2cc(C#N)nc(Cl)n2)cc1	-8%	-17%	0%	-4%	-27%	6%	·
CCc1cc(N2CCOCC2)cc2c1[nH]c1ccccc12	-2%	-4%	10µM*	4%	-15%[7.66 µM]	-15%	17µM*
COc1cccc(NC(=O)c2cc3c(=O)n(C)c4ccccc4c3n2C)c1	-3%	-17%	216%	·	·	·	22µM*
Cc1cc(N2CCN(C)CC2)n2cc(-c3ccc(F)cc3)nc2n1	-3%	1%	7.1µM*	3%	25%	8%	27µM*
O=C(Cc1ccc(F)cc1)Nc1cccc(-c2nc3cccnc3s2)c1	0%	-4%	8.9µM*	·	·	·	-13%
CN(c1cccc(F)c1)c1cc2c(c3c1ccn3C)C1CCC2C1 (stereo not drawn)	-6%	·	8.9µM*	·	·	·	·
CN(C(=O)COc1ccccc1C(=O)Nc1ccccc1)c1ccccc1	-4%	·	-4%	·	·	·	·
COc1ccc(C(=O)N=c2sc3cc(Cl)ccc3n2C)cc1	0%	-4%	-3%	·	·	·	·
O=C(Cn1c(=O)sc2ccccc21)NCCOc1ccccc1F	1%	-8%	7.9µM*	16%	10%	15%	-1%
CCN(CCO)C(=O)c1cnn(-c2ncc3c(n2)-c2ccccc2CCC3)c1C1CC1	7%	·	·	·	·	·	·
CCCC[C@@H](C)/C=C(C)/C=C(\C)C(=O)NC1=C[C@@](O)(/C=C/C=C/C=C/C(=O)NC2=C(O)CCC2=O)[C@@H]2O[C@@H]2C1=O	-12%	?	·	0%	·	-27%	·
COc1ccc(NC(=O)Cn2c(=O)n(Cc3nc(C)no3)c(=O)c3cc4c(cc32)OCO4)cc1	-3%	-16%	-11%	·	·	·	·
COC(=O)Cc1c(C)nc2nc(-c3ccc(Cl)cc3)[nH]n2c1=O	-2%	0%	-24%	3%	-3%	-21%	·
Cc1ccc(NC(=O)c2oc3ccccc3c2NC(=O)Cc2ccccc2)cc1	-1%	0%	145%	·	·	·	?
CC(=O)c1cc(C#N)c(SCCC(C)C)nc1C	1%	-14%	-1%	9%	-3%	20%	·
CC1(C)Cc2c(C#N)c(SCCO)nc(N3CCOCC3)c2CO1	-4%	-10%	-2%	-8%	-29%	·	·
O=C(Nc1nc(-c2ccc(S(=O)(=O)N3CCOCC3)cc2)cs1)c1ccccc1	-6%	-18%	-4%	3%	9%	-7%	·
O=C(O)C1=CC(=C(c2ccc(O)c(C(=O)O)c2)c2ccc(O)c(C(=O)O)c2)C=CC1=O	2%	·	4%	-2%	·	·	?
NC(=O)c1ccc2c(c1)OCCO2	1%	-10%	31%	27%	40%	-2%	-2%
CCNC(=O)[C@H]1CCCN1C(=O)[C@H](CCCN=C(N)N)NC(=O)[C@H](CC(C)C)NC(=O)[C@H](CC(C)C)NC(=O)[C@@H](Cc1ccc(O)cc1)NC(=O)[C@H](CO)NC(=O)[C@@H](Cc1c[nH]c2ccccc12)NC(=O)[C@H](Cc1cnc[nH]1)NC(=O)[C@@H]1CCC(=O)N1	-3%	·	·	·	·	·	·
O=C(NC1CCCCC1)N(Cc1cc2cc3c(cc2[nH]c1=O)OCCO3)CC1CCCO1 (stereo not drawn)	-4%	-11%	10µM*	13%	-7%[7.66 µM]	-4%	?
CCOc1ccc(N2CC(C(=O)Nc3ccc(S(=O)(=O)N4CCCCC4)cc3)CC2=O)cc1 (stereo not drawn)	-4%	·	7.9µM*	-7%	-1%	·	-1%
COc1ccc(-c2oc3ccccc3c(=O)c2OCC(=O)O)cc1	-2%	2%	·	0%	21%	13%	·
Cc1cccc(CCn2c(=O)c3ccccc3n(CC(=O)Nc3ccccc3F)c2=O)c1	-2%	-8%	-3%	·	·	·	·
SMILES	Glioma ERSR ind	Apoferritin bind	ClpP mod	N370S GC	Integrin act MD	CBFb-RUNX1 inh	ClpP validation
CN(Cc1ccco1)C(=O)c1c[nH]c2ccc(S(=O)(=O)Nc3ccc4c(c3)OCCO4)cc2c1=O	-1%	4%	3.5µM*	8%	10%	0%	-3%
O=C(NCc1ccccc1Cl)c1ccc(NC(=O)N2CCSc3ncccc32)cc1	-3%	-6%	28µM*	·	·	·	·
O=S(=O)(c1ccccc1)N1CCC2(CC1)OCCN2S(=O)(=O)c1cccs1	-3%	·	33%	-2%	?	·	0%
Cc1ccc(OCCC(=O)NNC(=O)c2ccncc2)cc1	-5%	·	-1%	·	1%	·	·
COc1cccc(-c2cc3nc(NCc4cccnc4)n(C)c(=O)c3s2)c1	2%	·	-21%	·	·	·	·
Cc1cc(C(=O)NCC2CCC3(CCN(Cc4ccc(-c5ccccc5)cc4)CC3)O2)n(C)n1 (stereo not drawn)	-4%	·	·	·	·	·	·
COc1cccc(CN(C)C(=O)c2cnn(-c3ncc4c(n3)-c3ccccc3CCC4)c2C)c1	-5%	·	·	·	·	·	·
c1ccc(C2Nc3ccccc3-c3nc4ccccc4n32)nc1 (stereo not drawn)	-4%	0%	7.1µM*	26%	0%	12%	19µM*
COc1cccc(NC(=O)c2cc([N+](=O)[O-])ccc2NCc2cccnc2)c1	-1%	-9%	42%	-12%	19%	-15%	0%
CC(C)(C)C1CCc2c(sc(NC(=O)c3ccco3)c2C(N)=O)C1 (stereo not drawn)	-1%	10%	107%	10%	12%	2%	31µM*
C[N+]1(CC(=O)c2ccc(Cl)c(Cl)c2)CCOCC1	-6%	·	-1%	·	·	·	·
CC(=O)Nc1ccc(Nc2nc(C)nc3c2oc2ccccc23)cc1	-7%	76%	14%	-10%	-14%	5%	·
Cc1ccccc1N(CC(=O)Nc1ccc(S(=O)(=O)N2CCOCC2)cc1)S(C)(=O)=O	-2%	-22%	45%	-6%	?	6%	1%
Cc1ccc(Cl)cc1NC(=O)CCc1c(C)nc2c3cccnc3nn2c1C	-4%	-3%	3.5µM*	·	·	·	19µM*
CC1=C(C(=O)Nc2ccccc2)C(c2ccc(C)cc2)N=C(Nc2nc3ccccc3o2)N1 (stereo not drawn)	-1%	-8%	5µM*	-2%	-60%	-5%	24µM*
CCOc1ccc(NC(=O)c2cc3c(-c4ccccc4F)nn(C)c3s2)cc1	-2%	-6%	188%	·	·	·	?
COc1ccc(-n2c(-c3ccccc3)nc(=S)c3c2CCCC3)cc1	-4%	-14%	3%	5%	-13%	-1%	·
Cc1ncc2c(c1CNC(=O)c1ccc3c(c1)OCO3)CCN(C(=O)c1cn3ccccc3n1)C2	-5%	·	·	·	·	·	·
